# Only some compounds are listed: those with a hit (about 1.6% of all), similar ones and a draw of the others.
# KCNQ2 pot = enhances the rat KCNQ2 potassium channel; CHO-K1 KCNQ2, FluxOR thallium flux fluorescence; hits give high values; 310,000 tested, 0.54% active; B-score at 10 µM;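 active = fluorescence ratio B-score at least 3 SD of library B-scores, with initial fluorescence B-score within 3 of them, cut at about 5.3 in these data; same plate scores as AID 2156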;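 also: B-score of peak minus minimum over baseline fluorescence ratio after K+ and Tl+ stimulus; positive B-score means potentiation of KCNQ2 with more thallium influx and brighter signal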
# KCNQ2 block = blocks the rat KCNQ2 potassium channel. O88943. CHO-K1 KCNQ2, FluxOR thallium flux, 20 min; hits give low values. B-score at 10 µM. 310,000 tested, 1.1% active. AID 2156;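 active = fluorescence ratio B-score at most minus 3 library SDs, with starting brightness B-score within 2 library SDs, cut at about -5.5 in these data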
# Kir21 confirm = confirmation of mouse Kir2.1 potassium channel inhibitors | shares compounds with KCNQ2 pot | AID 2032 | 2,300 tested, 41% active | Tl flux remaining, % of negative control (hits give low values), % at 10 µM | Kir2.1-expressing cells, FluxOR thallium flux fluorescence; hits give low values;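 active = Primary-screen hit whose thallium flux fell at least 3 control SD below untreated wells in both duplicates, with normal baseline fluorescence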;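 also: 0% = blank wells without stimulus and 100% = stimulated no-compound controls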
# HEK293 Tl flux = parental HEK293 activity in Kir2.1 inhibitor counter-screen; shares compounds with KCNQ2 pot; parental HEK293 cells, FluxOR thallium flux fluorescence; 0% = unstimulated blank wells; FluxOR signal as % of negative control (100 = no effect), % at 10 µM; 2,300 tested, 19% active;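 active = dye signal at least 3 control SD above or below untreated wells in both duplicates, raw fluorescence within 3, either direction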;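 also: percent is based on the flux ratio of peak minus minimum fluorescence over baseline F0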
# CHO-K1 ctr = counter-screen for KCNQ2 potentiators: effect in parental CHO-K1 cells; shares compounds with KCNQ2 pot; FluxOR thallium flux fluorescence; zero = vehicle mean+3SD, 100% = vehicle-minus-blank window; activity increase over 3SD of controls, % at 10 µM; 1,200 tested, 43% active;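 active = signal rise of at least 3 SD above the untreated control mean, in both duplicate wells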;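 also: counter screen of KCNQ2 potentiator hits so any rise reflects channel-independent effects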
# KCNQ1 pot spec = human KCNQ1 counter-target activity of KCNQ2 potentiators | shares compounds with KCNQ2 pot | CHO KCNQ1 stable, FluxOR thallium flux fluorescence; beyond 3SD, as % of vehicle-control signal | activation over 3SD threshold, % at 10 µM | 1,200 tested, 28% active | AID 2283;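 active = fluorescence ratio rise of at least 3 SD of vehicle wells above their mean, in both replicate wells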;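 also: 0% = vehicle mean plus 3 SD and 100% = vehicle minus unstimulated blank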
# KCNQ2 pot conf = confirmation of rat KCNQ2 potassium channel potentiators | CHO-KCNQ2 cells, FluxOR thallium flux fluorescence | shares compounds with KCNQ2 pot | potentiation, less the hit threshold, % at 10 µM | 1,200 tested, 68% active | AID 2287;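 active = fluorescence ratio rising 3 SD or more over the vehicle control mean in both replicates, plus primary screen hit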;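 also: peak minus minimum thallium fluorescence divided by baseline after K/Tl stimulus; 0% = vehicle mean plus 3 SD and 100% = vehicle minus unstimulated blank difference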
# Kir2-1 sel = selectivity of KCNQ2 potentiators: effect on mouse Kir2.1; shares compounds with KCNQ2 pot; HEK293 Kir2.1, FluxOR thallium flux fluorescence; activity over 3SD threshold, % at 10 µM; 1,200 tested, 2% active; AID 2345;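 active = fluorescence ratio rise of at least 3 SD above the vehicle-control mean, seen in both replicates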;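 also: 0% = vehicle mean plus 3 SD and 100% = vehicle minus no-stimulus blank window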
# KCNQ2 W236L pot = KCNQ2 potentiators acting on retigabine-insensitive rat KCNQ2 W236L mutant; shares compounds with KCNQ2 pot; CHO KCNQ2-W236L, automated patch clamp current; current increase over 3SD of negative controls (%), hits give high values, % at 25 µM; 940 tested, 10% active; AID 2558;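 active = current increase at least 3 SD of the untreated controls above them in both duplicate recordings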
# Target sequence (O88943 whole entry W236L, looked up): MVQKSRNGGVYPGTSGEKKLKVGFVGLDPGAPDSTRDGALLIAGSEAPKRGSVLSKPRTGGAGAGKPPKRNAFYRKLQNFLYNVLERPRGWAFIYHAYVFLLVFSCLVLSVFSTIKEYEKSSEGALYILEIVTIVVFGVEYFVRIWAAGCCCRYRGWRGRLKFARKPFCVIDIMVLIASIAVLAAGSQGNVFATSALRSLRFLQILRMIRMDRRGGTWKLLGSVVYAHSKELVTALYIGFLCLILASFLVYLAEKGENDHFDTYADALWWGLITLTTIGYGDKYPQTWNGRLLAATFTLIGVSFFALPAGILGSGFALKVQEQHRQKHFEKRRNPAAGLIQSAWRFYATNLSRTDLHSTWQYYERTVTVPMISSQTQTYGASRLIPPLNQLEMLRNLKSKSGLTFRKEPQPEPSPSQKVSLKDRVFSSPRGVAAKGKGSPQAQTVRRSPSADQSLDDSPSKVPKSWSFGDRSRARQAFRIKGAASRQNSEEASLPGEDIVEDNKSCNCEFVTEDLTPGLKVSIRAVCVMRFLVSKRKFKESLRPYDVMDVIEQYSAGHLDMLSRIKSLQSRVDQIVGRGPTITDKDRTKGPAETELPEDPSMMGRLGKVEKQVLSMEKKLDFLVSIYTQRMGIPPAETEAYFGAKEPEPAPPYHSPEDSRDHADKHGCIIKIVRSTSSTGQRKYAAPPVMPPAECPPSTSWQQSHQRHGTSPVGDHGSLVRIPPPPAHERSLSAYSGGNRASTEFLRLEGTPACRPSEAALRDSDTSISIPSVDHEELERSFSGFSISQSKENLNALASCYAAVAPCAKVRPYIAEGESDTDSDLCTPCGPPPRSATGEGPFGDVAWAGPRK
# The depositor's hits bear a star; i = inactive; · = no result shown.
SMILES,KCNQ2 pot,KCNQ2 block,Kir21 confirm,HEK293 Tl flux,others
COc1ccc(OC)c(N=C2SCCCN2C(=O)c2ccc(N3C(=O)CCC3=O)cc2)c1,·,i,·,·,
Cc1ccc2c(c1)N(C(=O)CCC(=O)NCCCN1CC(C)CC(C)C1)CCO2 (centres undefined),0.01,i,·,·,
Cc1ccc(C)c(NC(=O)COC(=O)CCC(=O)c2cccs2)c1,·,i,·,·,
O=C(Nc1ccc(Br)c(C(F)(F)F)c1)c1ccc(C(F)(F)F)cc1,·,i,·,·,
O=C(N/N=C/c1ccccn1)c1cc(Br)ccc1O,7.29*,i,i,227.5%*,CHO-K1 ctr=-13.6;KCNQ1 pot spec=-0.2;KCNQ2 pot conf=44.1*;Kir2-1 sel=-23.7;KCNQ2 W236L pot=i
O=C(/C=C/c1ccccc1)CC(O)(c1ccccc1)C(F)(F)F (centres undefined),·,i,61.5%*,i,
CC(C)=CC(=O)Nc1c(C)cc(C)cc1Cl,11.2*,i,i,i,CHO-K1 ctr=-19.9;KCNQ1 pot spec=-19.9;KCNQ2 pot conf=28.2*;Kir2-1 sel=-27.4;KCNQ2 W236L pot=i
O=c1c2c(n3nnnc3n1Cc1ccccc1)-c1ccccc1CC21CCCC1,·,i,·,·,
Cc1cc(C(=O)NNC(=O)/C=C/c2ccc(F)cc2)c(C)o1,·,i,·,·,
CCC(C)[C@H](NC(=O)c1cc2cc(Cl)ccc2n1C)C(=O)N1CCC(C(=O)O)CC1 (some centres undefined),·,i,·,·,
COc1ccc(SCC(=O)c2cc(C)c(OC(=S)N(C)C)c(C)c2)cc1,·,i,·,·,
CC(C)(C)c1ccc(OCCC(=O)OCC(=O)Nc2ccc(N3CCOCC3)cc2)cc1,5.55*,i,i,i,CHO-K1 ctr=14.7*;KCNQ1 pot spec=-11.4;KCNQ2 pot conf=-11.7;Kir2-1 sel=-37.5;KCNQ2 W236L pot=i
CCN1CCN(C(=O)c2c(-c3c(Cl)cccc3Cl)noc2C)CC1,·,i,·,·,
S=c1[nH]c2cc(-c3ccccc3)ccc2o1,17.9*,i,i,499.5%*,CHO-K1 ctr=-16.8;KCNQ1 pot spec=-5.9;KCNQ2 pot conf=99.8*;Kir2-1 sel=3.9*;KCNQ2 W236L pot=i
CCOc1ccc(N=C2NC(=O)S/C2=C\c2ccc(N(C)C)cc2)cc1,0.46,i,·,·,
Cc1cc(C)cc(-n2ncc3c2CCCC3NC(=O)CN2CCCCC2=O)c1 (centres undefined),1.46,i,·,·,
CN(Cc1ccccc1)C(=O)NC1CCCCC1,·,i,·,·,
COc1ccc(-c2csc(N=C(N)N)n2)cc1,1.33,i,·,·,
COCC(C)n1c(C)cc(C(=O)COC(=O)CN=C2NS(=O)(=O)c3ccccc32)c1C (centres undefined),2.55,i,·,·,
CC1=NN(c2ccc(Br)cc2)C(=O)/C1=C/c1ccc(-c2ccccc2C(=O)O)o1,7.11*,i,i,i,CHO-K1 ctr=-12.0;KCNQ1 pot spec=13.6*;KCNQ2 pot conf=19.4*;Kir2-1 sel=-32.6;KCNQ2 W236L pot=i
Cc1ccc(-c2oc3ccccc3c(=O)c2OCC(=O)O)cc1,·,i,·,·,
COc1ccc(NC(=O)CN(C)C(=O)CSCc2ccc(C)cc2)cc1,0.69,i,·,·,
CS(=O)(=O)N(CC(=O)N1CCCC1)c1ccccc1Br,1.16,i,·,·,
CCCCN1CCc2c1nc1ccc(Br)cc1c2N,0.03,i,23.5%*,i,
Cc1ccc(N2CC(C(=O)OCc3nc(N)nc(Nc4ccccc4C)n3)CC2=O)cc1 (centres undefined),0.86,i,·,·,
SMILES,KCNQ2 pot,KCNQ2 block,Kir21 confirm,HEK293 Tl flux,others
Cc1ccc(CN(C)C(=O)CCc2nc3sc4c(c3c(=O)[nH]2)CCCC4)o1,0.25,i,·,·,
O=C(NCCN1CCOCC1)c1ccc(Cl)c(S(=O)(=O)N2CCOCC2)c1,·,i,·,·,
COc1ccc(C(C)=O)cc1Cn1c(=O)cc(C)[nH]c1=O,2.55,i,·,·,
CCCCCCCC(=O)N/N=C/c1ccc(Br)cc1,0.99,i,·,·,
NNC(=O)c1ccc(CSc2nc3ccccc3s2)cc1,·,i,·,·,
Cc1ccccc1CNS(=O)(=O)c1ccccc1[N+](=O)[O-],0.52,i,·,·,
COC(=O)c1ccc(-n2nnnc2SCC(=O)Nc2ccccc2F)cc1,1.12,i,·,·,
COC(=O)CN1C(=S)N(C)C(=O)/C1=C/c1cccs1,·,i,·,·,
C[C@@H]1CC=C[C@H]2[C@H]1C(=O)N(Cc1ccccc1)[C@H]2c1ccc(-c2ccc(F)cc2)cc1F,·,i,·,·,
COc1ccc(CN2CCC(C(=O)c3ccc(Cl)cc3)CC2)cc1,0.34,i,20.5%*,i,
CCOc1ccc(N(CC(=O)NCCSCc2ccco2)S(=O)(=O)c2ccc(C)cc2)cc1,·,i,·,·,
CC(C)(C)OC(=O)N1CCC[C@H]1c1nnc(SCc2ccccc2Cl)o1,·,i,i,70.5%*,
c1ccc(-c2csc3ncnc(N4CCc5ccccc5C4)c23)cc1,·,i,i,i,
CC(C)c1ccc(NC(=O)N2CCN(S(=O)(=O)c3ccccc3)CC2)cc1,7.33*,i,·,·,CHO-K1 ctr=-15.2;KCNQ1 pot spec=-20.0;KCNQ2 pot conf=-6.4;Kir2-1 sel=-51.3;KCNQ2 W236L pot=i
C=CCn1c(SCC(N)=O)nc2scc(-c3ccc(C)o3)c2c1=O,5.28*,i,i,195.0%*,CHO-K1 ctr=22.4*;KCNQ1 pot spec=-16.8;KCNQ2 pot conf=25.0*;Kir2-1 sel=-26.1;KCNQ2 W236L pot=i
Cc1nc2sc3c(c2c(=O)n1NC(=O)CCBr)CCCC3,6.61*,i,i,i,CHO-K1 ctr=-6.7;KCNQ1 pot spec=-3.7;KCNQ2 pot conf=11.3*;Kir2-1 sel=-35.9;KCNQ2 W236L pot=i
Cc1cc(=O)[nH]c(SCC(=O)N2CCN(C(c3ccccc3)c3ccccc3)CC2)n1,10.3*,i,i,i,CHO-K1 ctr=-2.2;KCNQ1 pot spec=9.2*;KCNQ2 pot conf=5.0*;Kir2-1 sel=-25.6;KCNQ2 W236L pot=i
O=C(NNC(=S)NC(=O)c1ccc(Br)cc1)c1ccc([N+](=O)[O-])cc1,0.06,i,·,·,
Cc1ccc(S(=O)(=O)NCC(=O)NCC(=O)OC(C(=O)NC(N)=O)C(C)C)cc1C (centres undefined),·,i,·,·,
O=C(Cn1nnc(-c2ccccc2)n1)N1CCCCC1,1.53,i,·,·,
COC(=O)c1ccc(OC)c(CSc2nnc(COc3ccc(OC)cc3)o2)c1,·,i,·,·,
COc1ccc(F)cc1S(=O)(=O)N1CC(C)CC(C)C1 (centres undefined),·,i,44.5%*,i,
COc1ccc(OC)c(NC(=O)NC2CCCCCCC2)c1,12.1*,i,i,i,CHO-K1 ctr=-15.2;KCNQ1 pot spec=-28.1;KCNQ2 pot conf=3.5*;Kir2-1 sel=-42.3;KCNQ2 W236L pot=i
Cc1ccc(C(C)NC(=O)c2cccs2)cc1C (centres undefined),8.51*,i,i,i,CHO-K1 ctr=-8.9;KCNQ1 pot spec=12.8*;KCNQ2 pot conf=2.3*;Kir2-1 sel=-29.3;KCNQ2 W236L pot=i

# Screening data: PubChem, Johns Hopkins Ion Channel Center
